The list is a sample of the results.
aSyn 5UTR act: Activators via SNCA 5'UTR binding, MLPCN | alpha-synuclein 5'UTR reporter, activators screen | activity score, % (tested at 7.5 µM), hits read low | hit rate 7.1% among 300,000 | AID 1814, 2009; in the data active = activity score below about -60%
* hit, by the source's call.

SMILES | aSyn 5UTR act
CCOc1cccc(CNCCc2c(C)[nH]c3ccc(OC(F)(F)F)cc23)c1O | 113
[O-]c1ccccc1-[n+]1c(-c2ccccc2)cc(-c2ccccc2)cc1-c1ccccc1 | 61
CC1(C)CN=C(Nc2nc3ccccc3s2)S1 | -118*
C/C1=C\[C@@H](C)C/C=C/[C@H]2[C@@H]3O[C@]3(C)[C@@H](C)[C@H]3[C@H](Cc4c[nH]c5ccccc45)NC(=O)[C@]32C(=O)/C=C/C(=O)[C@@H]1O | 81
c1ccc2sc(NC3=NCCN3)nc2c1 | -103*
CCC1(OC(=O)CN)C(=O)OCc2c1cc1n(c2=O)Cc2cc3ccccc3nc2-1 (stereo not drawn) | 103
CNC(=O)Oc1cccc(-c2cn3cc(Cl)ccc3n2)c1 | 61
CCC(=Nc1cc(OC)ccc1OC)c1c(O)[nH]c(=O)[nH]c1=O | 71
O=c1c2ccccc2nc(Cc2ccccc2)n1-c1ccccc1 | -84*
C#CCOc1cc(C2C3=C(COC3=O)Nc3cc4c(cc32)OCO4)ccc1OC (stereo not drawn) | 78
FC(F)(F)c1ccc(NC2=NCCCS2)cc1 | -69*
CC(Cc1ccccc1)NC(=O)c1ccc(N)cc1 (stereo not drawn) | -110*
CN(C)c1ccc2c(c1)N=C(c1ccco1)OP2(=S)N1CCOCC1 (stereo not drawn) | -130*
CCCCCn1c(=O)c(C(=O)Nc2ccccn2)c(O)c2ccccc21 | 65
CN1C(=O)/C(=C/c2ccc(N3CCCCCC3)o2)C(=O)NC1=S | -186*
O=C(c1ccc2c(c1)ncn2C1CCCCC1)N1CCC2(CC1)OCCO2 | -171*
CC(C)c1ccc(N2C(=O)NC(=O)/C(=C/C=C/c3ccco3)C2=O)cc1 | -130*
CC(=O)Nc1ccc(OC(=O)N2CCCCC2)cc1 | 69
CN(C)C(=O)Oc1ccc2c(c1)O/C(=C\c1ccc(Cl)cc1)C2=O | -87*
CN1C(=O)C(=Cc2ccc(OCCN(C)c3ccccn3)cc2)C(=O)N(C)C1=O | -82*
CC(=O)OC(C)(C)/C=C/C(=O)C(C)(O)C1[C@H](O)C[C@@]2(C)C3CC=C4C(CC[C@@H](O)C4(C)C)[C@]3(CO)C(=O)C[C@]12C (stereo partly drawn) | 86
C[C@]12CCC3C(CCC4=CC(O)CC[C@@]43/C=N/O)C1(O)CCC2C1=CC(=O)OC1 (stereo partly drawn) | 113
Cc1ccc(-c2cc(-c3ccc(C)cc3)[n+](-c3ccccc3)c(-c3ccc(C)cc3)c2)cc1 | 76
COc1cc(C=C2C(=O)NC(=O)NC2=O)ccc1OS(=O)(=O)c1ccccc1[N+](=O)[O-] | -96*
N#Cc1ccccc1NC(=O)CN1CC=C(c2ccccc2)CC1 | -63*
SMILES | aSyn 5UTR act
Cc1ccc(N2C(=O)NC(=O)/C(=C/c3cnn(-c4ccc(C)cc4)c3)C2=O)cc1 | -72*
NC(=O)c1cn(C2OC(CO)C(O)C2O)c2ncnc(N)c12 (stereo not drawn) | 106
COc1cccc(C2=NOC(C(=O)N3CCC4(CC3)OCCO4)C2)c1 (stereo not drawn) | -105*
N#Cc1cc2c(nc1SCC(=O)Nc1ccc(Cl)cc1)C1CCN2CC1 | -159*
Cc1c(OC(=O)N(C)C)ccc2c1O/C(=C\c1ccco1)C2=O | -134*
Nc1c2c(nc3sc4c(c13)CCCC4)CCCC2 | -118*
COc1ccc(OC)c(/C=N/OC(=O)Nc2ccc(Cl)cc2)c1 | -63*
CN1C(=O)C(=Cc2ccc(N3CCOCC3)o2)C(=O)N(C)C1=S | -65*
COC(=O)C[C@]1(C(=O)OC)CN(C#N)N(c2ccc(Cl)cc2)C12c1ccccc1-c1ccccc12 | 96
Cc1ccc(N2C(=O)NC(=O)C3(Cc4ccccc4N4CCN(c5ccccc5)CC43)C2=O)cc1 (stereo not drawn) | -71*
O=C1NC(=O)N(c2ccccc2)C(=O)/C1=C/C=C/c1ccco1 | -136*
O=C(Nc1ccc(Cl)cc1)OC1CN2CCC1CC2 (stereo not drawn) | -114*
CN(C)c1ccc(/C=C/C=C2/C(=O)NC(=O)N(c3ccccc3)C2=O)cc1 | -96*

Screening data: PubChem BioAssay, Broad Institute
